Source: PubChem BioAssay (several laboratories)
CHOP inh = CHOP inhibition in unfolded protein response; CHO-K1 CHOP-promoter luciferase, tunicamycin-induced, 15-18 h; inhibition, % at 10 µM; actives 3.8% (n = 220,000); AID 2732;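 active = compounds that reduced the stress-induced luciferase reporter signal by more than about 70% of percent inhibition, limit read from the data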
RAM network inh = inhibitors of the yeast RAM network | actives 1.8% (n = 190,000) | S. cerevisiae dse1pr::URA3 reporter, 5-FOA growth OD615, 2 d; analog-sensitive cbk1-as2 kinase mutant strain | inhibition, % at 50 µM;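 active = inhibition above a set limit, 3 SD over mean compound inhibition, cut at about 8.4% in these data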;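 note: inhibition rescues growth on 5-FOA so higher OD means more RAM inhibition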
Lmaj promast = Leishmania major promastigote growth inhibition; Leishmania major promastigotes, resazurin fluorescence viability; inhibition, % at 10 µM; actives 9% (n = 200,000); in the data active = inhibition above about 50%;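 note: promastigotes grown with compound for 44 hours at 28 °C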
WT yeast gro inh = growth inhibition of WT yeast, mitochondrial fusion screen. inhibition, % at 10 µM. actives 2.1% (n = 190,000). mitochondrial fusion phenotypic screen, WT strain; in the data active = inhibition above about 58%; tested in S. cerevisiae
Large screens that a line does not name were inactive. An excerpt weighted towards active compounds, which were near 13% of everything screened.

O=C(Nc1ccccc1)NC1CC2CCC(C1)N2 (stereo not drawn)	none
O=[N+]([O-])c1cc(F)c(N2CCCCCC2)cc1N1CCNCC1	Lmaj promast 101
Cc1ccsc1C(=O)C1CCCN(Cc2cnc(N3CCCC3)s2)C1 (stereo not drawn)	none
COc1ccc(OCC(=O)Nc2ccc(Cl)cc2C(=O)c2ccccc2)cc1	none
COP(=O)(OC)C1(Nc2ccc(C)cc2)CCCCC1	none
COCC(C)OC(=O)c1c(N)n(Cc2ccco2)c2nc3ccccc3nc12 (stereo not drawn)	Lmaj promast 95
O=C(c1cccc2ccccc12)C1CCCN(Cc2ccon2)C1 (stereo not drawn)	none (no result: RAM network inh, Lmaj promast, WT yeast gro inh)
CCCCCCOc1ccc(CN2CCN(CC)CC2)cc1	Lmaj promast 97
O=C(NCCCN1CCOCC1)C(Cl)(Cl)Cl	Lmaj promast 52.6
C[C@@H]1C[C@H]2OC(=O)C3(CO3)[C@H]2[C@H](O)[C@]2(C)C(=O)C3OC3[C@@H]12 (stereo partly drawn)	CHOP inh 106.2 (no result: RAM network inh, Lmaj promast, WT yeast gro inh)
Nc1c(C(=O)NCc2ccco2)c2nc3ccccc3nc2n1Cc1ccc(F)cc1	Lmaj promast 59
Cc1nc2nc(SCC(=O)N3CCC4(CC3)OCCO4)nn2c(C)c1Cc1ccccc1	none
CN1CCN(c2ccc([N+](=O)[O-])c(SCCO)c2)CC1	none
COc1cc2c(cc1OC)[C@@H]1C(=O)c3ccc4c(c3O[C@@H]1CO2)C[C@H](C(C)C)O4	CHOP inh 78.5 (no result: RAM network inh, Lmaj promast, WT yeast gro inh)
CCOC(=O)Cn1cc([N+](=O)[O-])nc1[N+](=O)[O-]	Lmaj promast 99
O=C1NC(=O)C(=Cc2ccc(N3CCN(C(=O)c4ccccc4)CC3)c([N+](=O)[O-])c2)C(=O)N1	none
CN(C)C(=O)Oc1ccc(Br)c2ccccc12	none
CNC(C(=O)c1ccccc1)C(OC)c1ccccc1 (stereo not drawn)	WT yeast gro inh 80
CC(=O)[C@H]1CCC2C3CC[C@H]4C[C@H](O)CC[C@]4(C)C3CC[C@@]21C (stereo partly drawn)	none (no result: RAM network inh, Lmaj promast, WT yeast gro inh)
Cc1ccc(OCC(=O)N2CCN(Cc3ccc4c(c3)OCO4)CC2)cc1	Lmaj promast 83.1
N#Cc1ccc(OCC(=O)N2CCN(Cc3ccc4c(c3)OCO4)CC2)cc1	Lmaj promast 76
C=CCn1c(O)c(/C=N/NC(=O)CCCC)c(=O)[nH]c1=S	none
Cc1ccc(CN2C3CCCC2CC(NC(=O)Nc2cccc(F)c2)C3)cc1 (stereo not drawn)	Lmaj promast 96.1
CN(N=O)c1ccc(O)c(O)c1	none (no result: RAM network inh, Lmaj promast, WT yeast gro inh)
Cc1nn(Cc2ccccc2)c(C)c1C=C1C(=O)NC(=O)NC1=O	Lmaj promast 58
COc1ccccc1N1CCN(Cc2cccc(OC)c2O)CC1	none
CCOC(=O)c1c(NC(NC(=O)CF)C(Cl)(Cl)Cl)sc2c1CCCC2 (stereo not drawn)	CHOP inh 74, WT yeast gro inh 69
Cc1ccn2nc(S(=O)(=O)Nc3c(F)cccc3F)nc2n1	none
O=C(c1cccc2ccccc12)C1CCCN(C2CCC2)C1 (stereo not drawn)	Lmaj promast 74
Cn1c(CN2CCN(C(=O)COc3ccccc3)CC2)nc2cc([N+](=O)[O-])ccc21	none
O=c1[nH]c(=O)n(C2CCCCCC2)c(O)c1C=NC1CCN(Cc2ccccc2)CC1	Lmaj promast 89
CC(=O)OC1(Cc2ccccc2)CN2CCC1c1ccccc12 (stereo not drawn)	Lmaj promast 63
C=Cc1ccc(Cn2c(C(=O)O)c(C=O)c3ccccc32)cc1	none
CCn1c(NN=O)nc2ccccc21	Lmaj promast 53.2
CCOC(=O)c1c(N)n(Cc2ccco2)c2nc3ccccc3nc12	none
CCC1(CC)C(=O)N(C)C(=O)NC1=NC	none (no result: RAM network inh, Lmaj promast, WT yeast gro inh)
CCC(=Nc1ccc2c(c1)CCC2)c1c(O)n(C2CCCCC2)c(=O)[nH]c1=O	CHOP inh 76
O=C(NCCN1CCOCC1)c1ccc(Cl)nc1	none (no result: RAM network inh, Lmaj promast, WT yeast gro inh)
Cc1cc(C(=O)O)c(C)n1C1CC1	none (no result: RAM network inh, Lmaj promast, WT yeast gro inh)
CC(=Nc1ccc2c(c1)CCC2)c1c(O)n(-c2ccccc2)c(=O)[nH]c1=O	none (no result: RAM network inh, Lmaj promast, WT yeast gro inh)
O=c1[nH]c(=O)n(Cc2ccccc2Cl)c(O)c1/C=C1/C=CC=N1	none
COc1ccc2c(c1)[C@@]13CCCC[C@H]1[C@@H](C2)NCC3	none (no result: RAM network inh, Lmaj promast, WT yeast gro inh)
O=S(=O)(c1ccccc1)N1CC1c1ccccc1 (stereo not drawn)	none
COc1ccc(-c2cc(=NCCC(=O)O)c3cc(C)ccc3o2)cc1	Lmaj promast 61.5
Cc1ccc(N2CCN(CCc3ccccc3)CC2)cc1	Lmaj promast 84
Cc1nc2cc(C(F)(F)F)ccc2n1C1CCN(Cc2nnnn2CCc2ccccc2)CC1	Lmaj promast 98.3
O[C@@H]1CCCC[C@H]1N1CCC(c2ccccc2)CC1	Lmaj promast 65
COc1ccc(-n2c(SC)nc3ccccc3c2=O)cc1	none
O=c1[nH]c(=S)[nH]c(O)c1N=Nc1ccc(S(=O)(=O)N2CCc3ccccc32)cc1	none
Cc1nc2cc(F)ccc2n1C1CCN(Cc2nnnn2CCc2ccccc2)CC1	none
COc1ccc(OCC(=O)N2CCN(Cc3ccc(SC)cc3)CC2)cc1	Lmaj promast 84.3
O=C(CNC(=O)c1ccccc1Cl)Nc1ccc(Br)cc1C(=O)c1ccccc1	none
COc1cccc(N2CCN(Cc3ccc(Cl)cc3)CC2)c1	none
CCC1(C)OC(c2ccccc2)=C/C(=C/C=C2C(=O)NC(=O)NC2=O)O1 (stereo not drawn)	none
N[C@H](CCCCCP(=O)(O)O)C(=O)O	none (no result: RAM network inh, Lmaj promast, WT yeast gro inh)
O=P(NS(=O)(=O)c1ccc(Br)cc1)(Oc1ccccc1)Oc1ccccc1	none
Fc1ccc(C2=CCN(C(c3ccc(Cl)cc3)c3nnnn3Cc3ccccc3)CC2)cc1 (stereo not drawn)	none
COc1ccc(CCNC(=O)c2c(N)n(CCN3CCOCC3)c3nc4ccccc4nc23)cc1OC	Lmaj promast 100.4
Cc1c(NC(NC(=O)CF)C(Cl)(Cl)Cl)c(=O)n(-c2ccccc2)n1C (stereo not drawn)	none
Fc1ccc(Cn2nnnc2C(c2ccc(Cl)cc2)N2CC=C(c3ccc(F)cc3)CC2)cc1 (stereo not drawn)	RAM network inh 10.2, Lmaj promast 98.7
CCCCCCn1c(N)c(C(=O)NCCN2CCOCC2)c2nc3ccccc3nc21	CHOP inh 85.7, WT yeast gro inh 85.7
O=[N+]([O-])c1ccc(N2CCNCC2)cc1N1CCCCCC1	Lmaj promast 99
CCC(C#N)(CC)P(=S)(c1ccccc1)c1ccccc1	Lmaj promast 100
CCn1c(P(C)(=O)O)nc2ccccc21	none
CN1CCN(c2ccc([N+](=O)[O-])c(N3CCCCC3)c2)CC1	Lmaj promast 94
CCOC(=O)C(O)(c1ccc(N(CC)C(=O)OC)cc1)C(F)(F)F (stereo not drawn)	Lmaj promast 98.3
O=C(Nc1nc(-c2ccccc2)c(-c2ccccc2)s1)c1ccc(S(=O)(=O)N(CCCl)CCCl)cc1	Lmaj promast 73.7
Cc1ccc(-n2nc(C)c3c2NC(=O)CSC3c2ccc3c(c2)OCO3)cc1 (stereo not drawn)	none
CN1CCN(c2ccc([N+](=O)[O-])c(N)c2)CC1	Lmaj promast 52
Cc1ccc(C)c(CN2CCC(n3nnc4cc(F)ccc43)CC2)c1	CHOP inh 75.0
Cc1ccc(Cn2nnnc2CN2CCC(n3nnc4cc(C)ccc43)CC2)cc1	none
